# Test results as given in PubChem BioAssay.
# Active and inactive are the calls of the source. Unless noted, how the calls were made is not given here.
# Columns and labels:
# [1] = test system: Wnt5a (protein binding on small-molecule microarray); experiment: small molecules binding Wnt5a protein – biophysical, small-molecule microarray, 635/667 nm fluorescence, primary screen (AID 1142); conditions: 635 nm fluorescence, higher = more signal;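 further: fluorescence read at 667 nm with signal to noise per printed feature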
# [2] = ATP-based viability of Huh7 replicon cells – cell-based, CellTiter-Glo luminescence, basal, 48 h, cytotoxicity control for HCV replication inhibitor project, primary screen (AID 1143); conditions: higher = more signal, called active from +8 up or from −8 down;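 further: Huh7 hepatoma cells carrying a hepatitis C replication reporter with no stimulus; test concentration not given here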
# [3] = Pseudomonas biofilm growth suppression – PAO1 strain, BacTiter-Glo luminescence, LB-PBS, primary screen (AID 1144); conditions: P. aeruginosa PAO1 biofilm, 12 h, higher = more signal
# [4] = basal CRE-LacZ reporter activity in PC12 – cell-based, unstimulated, primary screen (AID 1145); conditions: no forskolin, luminescence, 4.5 h, higher = more signal, called active from +8 up or from −8 down
# [5] = forskolin-driven CRE-LacZ activity in PC12 – cell-based, CRE-LacZ reporter, forskolin-stimulated, primary screen (AID 1146); conditions: luminescence, 4.5 h, higher = more signal, called active from +8 up or from −8 down;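 further: PC12 cells with 6xCRE LacZ reporter stimulated by forskolin 10 µM; beta-galactosidase reporter signal reflecting CREB driven transcription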
# [6] = biological target: Streptavidin (Streptomyces avidinii) (UniProt P22629); experiment: compounds binding control protein streptavidin – biophysical, small-molecule microarray, 635/667 nm fluorescence, artefact control for SMM compound annotation, primary screen (AID 1147); conditions: higher = more signal;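 further: signal reflects streptavidin binding to arrayed compounds as a control protein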
# [7] = probe aInhba binding on compound microarray – biochemical, small-molecule microarray, 635/667 nm fluorescence, primary screen (AID 1148); conditions: higher = more signal;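 further: score merges 667nm spot fluorescence with signal-to-noise for antibody binding to printed compounds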
# Torsin-1A (Homo sapiens) [8] = biological target: Torsin-1A (Homo sapiens) (UniProt O14656); experiment: TOR1A wild-type binding on microarray – cell lysate, small-molecule microarray, lysate, 635/667 nm, primary screen (AID 1149); conditions: COS7 hTOR1A-WT lysate, 635 nm fluorescence, higher = more signal
# Torsin-1A (Homo sapiens) [9] = biological target: Torsin-1A (Homo sapiens) (UniProt O14656); experiment: torsin A mutant lysate binding on microarrays – cell lysate, small-molecule microarray, COS7 lysate, 635/667 nm fluorescence, primary screen (AID 1150); conditions: COS7 hTOR1A mutant lysate, 635 nm fluorescence, higher = more signal;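 further: score pools 667 nm emission and signal to noise measuring lysate protein binding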
# [10] = test system: Sonic hedgehog protein (Shh); experiment: Sonic hedgehog microarray binding compounds – biochemical, small-molecule microarray, 635/667 nm fluorescence, primary screen (AID 1151); conditions: 635 nm fluorescence, higher = more signal;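 further: Shh protein binding to compounds spotted on small-molecule microarray slides; score combines spot fluorescence intensity with signal-to-noise across triplicate slides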
# [11] = optical density shifts of acrAB sulA E. coli – strain DRC41, OD650, 48 h, E. coli filamentation inducer project, primary screen (AID 1152); conditions: higher = more signal, called active from +8 up or from −8 down;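 further: E. coli MC1000 strain DRC41 lacking acrAB efflux pump and sulA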
# [12] = probe aLefty1 binding on compound microarray – biochemical, small-molecule microarray, 635/667 nm fluorescence, primary screen (AID 1153); conditions: higher = more signal;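 further: score merges spot fluorescence with signal-to-noise ratio from the scanned slide images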
# [13] = plasmodial surface anion channel blockers, osmotic lysis – cell-based, P. falciparum Indochina, OD700, 1 h, primary screen (AID 1154); conditions: P. falciparum Indochina infected RBC osmotic lysis, higher = more signal, called active from +8 up or from −8 down
# [14] = plasmodial surface anion channel blockers, osmotic lysis – cell-based, P. falciparum Indochina, OD700, 2 h, primary screen (AID 1155);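 further: lysis reports solute entry through the parasite surface anion channel PSAC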; conditions: P. falciparum Indochina infected erythrocytes, higher = more signal, called active from +8 up or from −8 down
# [15] = changes in parasitized red cell lysis, either direction – P. falciparum Indochina, OD700, 3 h, PSAC antagonist project, primary screen (AID 1156); conditions: P. falciparum-infected erythrocytes, osmotic lysis, higher = more signal, called active from +8 up or from −8 down
# [16] = plasmodial surface anion channel blockers, osmotic lysis – cell-based, P. falciparum Indochina, OD700, 18 h, primary screen (AID 1157); conditions: P. falciparum Indochina infected erythrocytes, osmotic lysis OD700, 18 h; higher = more signal, called active from +8 up or from −8 down
# [17] = S6 kinase pathway phospho-S6 level changes – cell-based, A549, cytoblot, luminescence, serum-stimulated, primary screen (AID 1158); conditions: 5 h, higher = more signal;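 further: serum-stimulated A549 lung adenocarcinoma cells; signal is phosphorylated S6 detected by cytoblot immunostaining with HRP secondary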
# [18] = biological target: NADPH oxidase 2 (Homo sapiens) (UniProt P04839); experiment: compounds shifting NOX2 Amplex Red fluorescence – cell-based, HEK293-NOX2, PMA-stimulated, NOX inhibitor project, primary screen (AID 1159); conditions: 45 min, higher = more signal, called active from +8 up or from −8 down; further: test concentration not given here
# [19] = biological target: NADPH oxidase 4 (Homo sapiens) (UniProt Q9NPH5); experiment: compounds shifting NOX4 Amplex Red fluorescence – cell-based, HEK293-NOX4, tetracycline-induced, NOX inhibitor project, primary screen (AID 1160); conditions: HEK293-NOX4, Amplex Red H2O2 fluorescence, 45 min; higher = more signal, called active from +8 up or from −8 down
# [20] = biological target: NADPH oxidase 5 (Homo sapiens) (UniProt Q96PH1); experiment: compounds shifting NOX5 Amplex Red fluorescence – cell-based, HEK293-NOX5, NOX inhibitor project, primary screen (AID 1161); conditions: HEK293-NOX5, ionomycin, 45 min, higher = more signal
# Chain of NADPH oxidase 5 (Homo sapiens) (Q96PH1 whole entry, looked up): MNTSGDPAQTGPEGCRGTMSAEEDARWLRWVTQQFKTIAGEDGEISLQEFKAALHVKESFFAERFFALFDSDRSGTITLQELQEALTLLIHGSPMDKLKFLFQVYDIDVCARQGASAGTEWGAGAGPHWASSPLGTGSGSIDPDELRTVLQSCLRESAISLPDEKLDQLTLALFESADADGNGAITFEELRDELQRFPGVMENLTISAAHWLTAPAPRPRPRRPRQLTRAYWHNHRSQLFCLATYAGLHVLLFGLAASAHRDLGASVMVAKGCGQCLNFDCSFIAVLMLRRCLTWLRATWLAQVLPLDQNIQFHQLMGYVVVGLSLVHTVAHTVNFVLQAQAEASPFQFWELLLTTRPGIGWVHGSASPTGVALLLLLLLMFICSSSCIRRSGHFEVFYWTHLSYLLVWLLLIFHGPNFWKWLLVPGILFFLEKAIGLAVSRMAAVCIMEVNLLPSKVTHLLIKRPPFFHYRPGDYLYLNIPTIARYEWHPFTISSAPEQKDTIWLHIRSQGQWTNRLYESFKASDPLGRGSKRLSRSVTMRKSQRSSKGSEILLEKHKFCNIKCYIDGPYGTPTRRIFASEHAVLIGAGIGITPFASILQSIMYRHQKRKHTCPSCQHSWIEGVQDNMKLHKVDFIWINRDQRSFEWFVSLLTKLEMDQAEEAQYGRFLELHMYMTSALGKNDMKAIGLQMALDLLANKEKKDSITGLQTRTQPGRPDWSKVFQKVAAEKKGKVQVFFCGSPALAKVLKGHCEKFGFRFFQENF
# Chain of Torsin-1A (Homo sapiens) (O14656 whole entry, looked up): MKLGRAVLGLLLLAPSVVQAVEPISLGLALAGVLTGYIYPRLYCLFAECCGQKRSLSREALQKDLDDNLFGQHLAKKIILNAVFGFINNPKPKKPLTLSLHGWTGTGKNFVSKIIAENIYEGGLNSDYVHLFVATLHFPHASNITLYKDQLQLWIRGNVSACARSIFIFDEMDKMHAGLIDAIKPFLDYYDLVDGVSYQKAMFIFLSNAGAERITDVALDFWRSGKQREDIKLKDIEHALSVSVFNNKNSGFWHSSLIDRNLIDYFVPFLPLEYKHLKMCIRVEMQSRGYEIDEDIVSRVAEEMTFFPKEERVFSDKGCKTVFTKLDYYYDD
# Chain of NADPH oxidase 2 (Homo sapiens) (P04839 whole entry, looked up): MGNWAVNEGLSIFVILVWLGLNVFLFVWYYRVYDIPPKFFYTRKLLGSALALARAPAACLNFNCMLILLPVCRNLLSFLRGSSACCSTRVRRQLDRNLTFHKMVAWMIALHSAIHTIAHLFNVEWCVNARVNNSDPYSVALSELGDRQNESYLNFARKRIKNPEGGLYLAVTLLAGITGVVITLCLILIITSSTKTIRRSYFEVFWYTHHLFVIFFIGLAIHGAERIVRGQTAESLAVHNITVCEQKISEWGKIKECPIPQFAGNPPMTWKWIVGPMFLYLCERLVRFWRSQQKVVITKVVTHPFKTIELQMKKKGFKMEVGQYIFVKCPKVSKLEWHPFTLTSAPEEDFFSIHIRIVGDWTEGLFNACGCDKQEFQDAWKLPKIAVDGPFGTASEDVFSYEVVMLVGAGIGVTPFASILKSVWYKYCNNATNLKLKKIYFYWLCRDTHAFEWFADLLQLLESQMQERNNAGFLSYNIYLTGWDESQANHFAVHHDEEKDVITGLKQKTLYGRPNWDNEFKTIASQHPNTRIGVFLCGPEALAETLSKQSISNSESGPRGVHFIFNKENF
# Chain of NADPH oxidase 4 (Homo sapiens) (Q9NPH5 whole entry, looked up): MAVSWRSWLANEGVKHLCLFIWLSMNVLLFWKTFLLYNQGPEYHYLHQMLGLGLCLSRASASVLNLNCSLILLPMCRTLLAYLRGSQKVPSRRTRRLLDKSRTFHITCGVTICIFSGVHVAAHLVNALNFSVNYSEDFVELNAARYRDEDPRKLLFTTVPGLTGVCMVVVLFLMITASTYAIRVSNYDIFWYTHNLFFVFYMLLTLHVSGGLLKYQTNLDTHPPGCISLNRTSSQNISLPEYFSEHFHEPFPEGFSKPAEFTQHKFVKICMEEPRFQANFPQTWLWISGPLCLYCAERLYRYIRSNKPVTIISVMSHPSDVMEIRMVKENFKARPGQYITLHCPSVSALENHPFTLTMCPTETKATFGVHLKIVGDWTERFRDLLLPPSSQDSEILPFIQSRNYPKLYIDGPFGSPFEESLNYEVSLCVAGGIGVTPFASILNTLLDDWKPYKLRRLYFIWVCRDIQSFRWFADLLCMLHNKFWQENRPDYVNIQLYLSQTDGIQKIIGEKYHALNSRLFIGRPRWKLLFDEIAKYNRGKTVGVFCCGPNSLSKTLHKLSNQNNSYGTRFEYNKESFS
# Chain of Streptavidin (Streptomyces avidinii) (P22629 whole entry, looked up): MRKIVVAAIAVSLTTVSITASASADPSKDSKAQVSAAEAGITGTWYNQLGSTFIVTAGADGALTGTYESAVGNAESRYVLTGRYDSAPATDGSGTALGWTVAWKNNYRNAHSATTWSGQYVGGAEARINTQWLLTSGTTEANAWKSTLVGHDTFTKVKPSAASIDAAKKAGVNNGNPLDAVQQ
SMILES,composite z-score [1],z-score [2],z-score [3],z-score [4],z-score [5],composite z-score [6],composite z-score [7],composite z-score (Torsin-1A (Homo sapiens) [8]),composite z-score (Torsin-1A (Homo sapiens) [9]),composite z-score [10],z-score [11],composite z-score [12],z-score [13],z-score [14],z-score [15],z-score [16],z-score [17],z-score [18],z-score [19],z-score [20]
C=C(COC)/C(=C/C[C@H](OC(=O)c1ccncc1)c1ccccc1OCCO)c1cnc2ccccc2c1,0.488,-0.854 (inactive),-1.13 (inactive),3.24 (inactive),1.42 (inactive),0.294,0.156,1.57,1.42,2.22,0.657 (inactive),0.401,13 (active),1.86 (inactive),1.31 (inactive),0.553 (inactive),0.513,-1.85 (inactive),-0.502 (inactive),-0.71
CN(C)CCCNC(=O)[C@@]1(c2ccc([N+](=O)[O-])cc2)CC(=O)N(CC23CC4CC(CC(C4)C2)C3)[C@@H]1c1ccc(CO)cc1I,0.607,-5.93 (inactive),-0.263 (inactive),0.468 (inactive),0.372 (inactive),0.164,0.206,0.835,0.996,1.96,-5.6 (inactive),0.198,11.4 (active),2.32 (inactive),-8.44 (active),0.352 (inactive),-2.32,-10.3 (active),-5.46 (inactive),-7.32
[N-]=[N+]=Nc1ccccc1C[C@]1(C(=O)N2CCOCC2)N=C(c2ccc(OCCCO)cc2)O[C@H]1c1ccccc1,1.01,-3.57 (inactive),0.567 (inactive),0.204 (inactive),-0.0807 (inactive),0.65,-0.0279,1.14,0.272,0.276,1.61 (inactive),-0.007,20.5 (active),4.95 (inactive),2.84 (inactive),1.43 (inactive),0.251,0.265 (inactive),0.719 (inactive),-1.47
OCC1CC(c2ccccc2)=NO1 (stereo not given),0.111,0.414 (inactive),-0.0165 (inactive),0.312 (inactive),-0.295 (inactive),2.47,-0.0405,0.99,0.322,0.0003,0.727 (inactive),0.0278,5.51 (inactive),0.623 (inactive),-0.182 (inactive),0.206 (inactive),0.137,-1.17 (inactive),-0.137 (inactive),0.273
Cc1ccc(S[C@]2(C(=O)NCCCN(C)C)CC(=O)N(C3CCCCC3)[C@@H]2c2ccc(CO)cc2)cc1,-0.178,-1.19 (inactive),-0.903 (inactive),0.0279 (inactive),1.46 (inactive),-0.677,-0.0375,-1.74,-1.11,-0.728,0.344 (inactive),0.199,4.64 (inactive),0.695 (inactive),2.17 (inactive),0.819 (inactive),-0.358,-2.24 (inactive),-2.06 (inactive),-1.4
COC(=O)[C@@]1(Cc2ccc(F)cc2)[C@H]2c3cc(C(=O)N(C)C)n(Cc4cc(F)cc5c4OCOC5)c3C[C@H]2CN1C(=O)c1ccccc1,0.462,-3.74 (inactive),0.258 (inactive),0.397 (inactive),-0.201 (inactive),1.15,0.115,0.141,0.702,0.3,-0.62 (inactive),0.487,5.56 (inactive),0.0161 (inactive),0.366 (inactive),-1.27 (inactive),1.16,-0.508 (inactive),0.966 (inactive),-3.94
